Vif-A3F inh = inhibitors of Vif-A3F interaction; Potency, µM (titrated, usually from 46.1 µM); HeLa A3F-eYFP + Vif (tagged APOBEC3F with the HIV-1 protein that degrades it), YFP fluorescence increase; 390,000 compounds, 0.2% hits; note: nearly all actives have a fitted effect of over 65% in size
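HeLa cells stably expressing Vif plus C-terminally eYFP-tagged A3F were seeded, incubated overnight at 37 deg C, dosed with compound, incubated overnight again at 37 deg C. Yellow fluorescence (Ex 488/Em 500-530) reported blocked Vif-mediated A3F-eYFP degradation.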
PINK1 expr mod = changes PINK1 expression; Potency, µM (series often up to 76.6 µM), actives largely listed as activators; 410,000 compounds, 0.2% hits; AID 624263; PINK1 immunofluorescence, high-content cytometry, 24 h; active = well fitted activation curve with a large enough effect; inconclusive = small, poorly fitted or top-dose-only effect; cell line not stated here; note: nearly all actives have a fitted effect of over 65% in size
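PINK1 protein level read as immunofluorescence by microplate cytometer in a fixed, stained stable cell line after 24 h exposure to five compound concentrations, with CCCP as control.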
GLS inh = glutaminase GLS (human) inhibition; O94925; GLS enzymatic activity, qHTS titration; Potency, µM (series often up to 45.5 µM), actives largely listed as inhibitors; 410,000 compounds, 0.21% hits; AID 624170
Target sequence (O94925 whole entry, looked up): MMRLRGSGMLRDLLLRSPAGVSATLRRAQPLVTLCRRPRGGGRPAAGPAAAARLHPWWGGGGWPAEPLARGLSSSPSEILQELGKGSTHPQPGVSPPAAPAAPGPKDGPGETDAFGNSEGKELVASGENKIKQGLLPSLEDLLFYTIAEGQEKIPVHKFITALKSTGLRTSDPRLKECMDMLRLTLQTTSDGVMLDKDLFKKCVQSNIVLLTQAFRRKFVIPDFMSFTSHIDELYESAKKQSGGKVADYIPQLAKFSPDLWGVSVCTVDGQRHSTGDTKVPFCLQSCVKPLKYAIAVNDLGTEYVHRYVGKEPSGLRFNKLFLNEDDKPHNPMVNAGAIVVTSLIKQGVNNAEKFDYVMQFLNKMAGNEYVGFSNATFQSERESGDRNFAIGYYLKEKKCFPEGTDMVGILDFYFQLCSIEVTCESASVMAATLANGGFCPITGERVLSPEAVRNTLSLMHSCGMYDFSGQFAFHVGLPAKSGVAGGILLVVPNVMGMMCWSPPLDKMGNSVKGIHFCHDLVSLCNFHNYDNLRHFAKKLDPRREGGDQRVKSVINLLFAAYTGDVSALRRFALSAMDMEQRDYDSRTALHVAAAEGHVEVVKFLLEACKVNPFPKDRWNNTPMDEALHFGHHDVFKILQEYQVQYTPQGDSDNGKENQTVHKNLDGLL
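Human kidney-isoform GLS in 45 mM KH2PO4 pH 8.2, 0.02% Tween-20, with compound, started with 1mM L-Glutamine (added stock). Glutamate oxidase/HRP/Amplex red coupled fluorescence read at start and after 30 min at RT.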
Vif-APOBEC3G blk = inhibitors of Vif-APOBEC3G interaction; Q9HC16; HeLa A3G-eYFP + Vif (tagged APOBEC3G with the HIV-1 protein that degrades it), YFP fluorescence, overnight; Potency, µM (titrated, usually from 46.1 µM), most hits filed as inhibitors; 410,000 compounds, 0.076% hits; AID 602310; note: nearly all actives have a fitted effect of over 60% in size
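Read-out is eYFP fluorescence (Ex 488/Em 500-530) from Vif-expressing HeLa A3G-eYFP cells; more signal means A3G escaped Vif-mediated degradation. Cells plated overnight, compound pinned in, incubated overnight at 37 deg C.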
Epigenetic reg = regulators of epigenetic silencing causing reporter derepression in mouse cells. Potency, µM (top dose mostly 53.9 µM), actives largely listed as activators. murine LDR cells, GFP reporter derepression, 30 h. 280,000 compounds, 0.2% hits. AID 1865; note: nearly all actives have a fitted effect of over 60% in size
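GFP-positive cell count by laser-scanning cytometry (objects 20–120 um) after 30 h, 37 C compound exposure of murine LDR cells; reporter is CMV-GFP integrated at a silenced locus, inducible by HDAC or DNMT inhibitors.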
Each line names hits and unclear results; the compound was inactive in the other large screens. In the library only some 0.7% were active in any assay of this set; here they are far more common. Unless noted, calls come from the whole dose curve; as a rule, active = well fitted curve in the direction sought with a large enough effect; inconclusive = small, poorly fitted or top-dose-only effect, or another doubt; inactive = no such curve, though single readings can be large; an effect the other way counts as inactive or inconclusive.

COc1cc([C@@H]2c3cc4c(cc3[C@@H](O[C@@H]3O[C@H]5CO[C@H](C)O[C@H]5[C@H](O)[C@@H]3O)[C@H]3COC(=O)[C@H]23)OCO4)cc(OC)c1OP(=O)(O)O	none (no result: Vif-A3F inh, PINK1 expr mod, Vif-APOBEC3G blk, Epigenetic reg)
CC(C)(C)c1cc(CCC(=O)NCCc2ccccn2)cc(C(C)(C)C)c1O	GLS inh 10µM (no result: Epigenetic reg)
CCNC(=S)N/N=C(\C)c1ccc(N2CCOCC2)cc1	Vif-A3F inh 22µM
CC1(C)CC(C(=O)N2CCOc3ccc(CN4CCN(Cc5ccccn5)CC4)cc3C2)CCO1 (stereo not drawn)	none (no result: Vif-A3F inh, GLS inh, Vif-APOBEC3G blk, Epigenetic reg)
O=C1c2ccccc2C2=Nc3ccccc3SC(c3cccc(F)c3)C12 (stereo not drawn)	PINK1 expr mod 39.8µM
COc1cc(/C=C2\SC(=S)N(NC(=O)c3ccccc3O)C2=O)ccc1O	Vif-A3F inh 11µM, GLS inh inconclusive (no result: Epigenetic reg)
CCCSc1nnc(N2C(=O)C(O)=C(C(=O)c3ccco3)C2c2ccccc2F)s1 (stereo not drawn)	Vif-A3F inh 3.16µM, Vif-APOBEC3G blk inconclusive (no result: Epigenetic reg)
COC(=O)CCc1nc2ccccc2[nH]c1=O	none
COC(=O)c1cc(NC(=O)c2cccc(Cl)c2)c(=O)oc1/C=C/Nc1cc(C)cc(C)c1	Epigenetic reg 3.55µM (no result: Vif-A3F inh, PINK1 expr mod, GLS inh, Vif-APOBEC3G blk)
CCOC(=O)C1Nc2c(F)cc(C)cc2C2c3ccccc3CC12 (stereo not drawn)	Vif-A3F inh inconclusive (no result: Epigenetic reg)
Nc1nc2ccc(Br)cc2s1	none (no result: Epigenetic reg)
CCOC(=O)c1c(/N=C/c2cccc(C)c2O)sc2c1CCN(C)C2	PINK1 expr mod inconclusive
OCCCn1c(C2CCCN2c2nc(-c3ccc(Cl)cc3)cs2)nc2cc(Cl)c(Cl)cc21 (stereo not drawn)	Vif-A3F inh 22.4µM (no result: Epigenetic reg)
Cc1cc(OCC(=O)Nc2nnc(C3CC3)s2)ccc1Cl	Vif-APOBEC3G blk 2.8µM (no result: Epigenetic reg)
CC1(C)Cc2c(cnn2-c2ccc(F)cc2)C(NC(=O)c2ccco2)C1 (stereo not drawn)	none (no result: Epigenetic reg)
CN(C)c1ccc2c(c1)OC(N)=C(C#N)C2c1cccc(F)c1 (stereo not drawn)	Vif-A3F inh 22.4µM, PINK1 expr mod inconclusive, Vif-APOBEC3G blk inconclusive
COc1ccc(CNC(=O)c2cnn(-c3nccc(-c4ccco4)n3)c2C)cc1OC	none (no result: Vif-A3F inh, GLS inh, Vif-APOBEC3G blk, Epigenetic reg)
CN1C2C=C3C(C#N)=C(N)C(C#N)(C#N)[C@H](c4c(F)cccc4F)[C@H]3C1CC2 (stereo partly drawn)	none
Oc1nc(Nc2cccc(Cl)c2)sc1/C=C1\C=Nc2ccccc21	none
O=C(N[C@@H]1c2ccccc2C2(CCN(C(=O)c3cc4ccccc4oc3=O)CC2)[C@H]1O)c1cccnc1	none (no result: Vif-A3F inh, GLS inh, Vif-APOBEC3G blk, Epigenetic reg)
O=C(C1=C(O)C(=O)N(c2nc3ccc(Cl)cc3s2)C1c1ccco1)c1ccco1 (stereo not drawn)	GLS inh 18µM (no result: Epigenetic reg)
Cc1onc(-c2c(F)cccc2Cl)c1C(=O)Nc1cc(S(=O)(=O)N2CCCCC2)ccc1O	PINK1 expr mod 15.8µM (no result: Epigenetic reg)
O=C(c1ccccc1)c1nc2ccccc2n(CCCn2c(=O)c(C(=O)c3ccccc3)nc3ccccc32)c1=O	none
c1ccc2c(Nc3ccc4c(c3)OCCO4)c3c(nc2c1)CCCC3	PINK1 expr mod 39.8µM
O=c1oc(-c2ccc(O)c(O)c2)cc2cc(O)cc(O)c12	GLS inh 17.8µM (no result: Epigenetic reg)
O=C1CC[C@@H](C(=O)NCC2Cc3cc(Cl)cc(-c4ccc5[nH]ccc5c4)c3O2)N1 (stereo partly drawn)	none (no result: Vif-A3F inh, GLS inh, Vif-APOBEC3G blk, Epigenetic reg)
Cc1cc(=O)oc2cc(OCC(=O)N3CC(C)OC(C)C3)ccc12 (stereo not drawn)	none
N#Cc1ccsc1NC(=O)c1cccc([N+](=O)[O-])c1	none
N=c1oc2cc(O)ccc2cc1C(=O)Nc1ccc(F)cc1	PINK1 expr mod 14.1µM (no result: Epigenetic reg)
CC(=O)N1CC=C2C(C#N)=C(N)C(C#N)(C#N)[C@H](c3ccoc3)[C@H]2C1	none
CSc1nsc(/C=C/Nc2ccc(F)cc2)c1C#N	Vif-A3F inh 22.4µM, Vif-APOBEC3G blk inconclusive, Epigenetic reg 10µM
CCOC(=O)Nc1cc2c(c(N)n1)N=C(c1ccccc1)CN2	Vif-A3F inh 22µM, GLS inh inconclusive, Vif-APOBEC3G blk inconclusive (no result: Epigenetic reg)
Cc1ccc(C(=O)N(Cc2cc3cccc(C)c3nc2N2CCC(O)CC2)C2CC2)cc1	none (no result: Vif-A3F inh, GLS inh, Vif-APOBEC3G blk, Epigenetic reg)

Compound activity: PubChem BioAssay, National Center for Advancing Translational Sciences (NCATS)
